Source: PubChem BioAssay (NCI)
About 83,000 compounds went through this panel and 20% of them were active in at least one assay; those are over-represented in the sample as a whole.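 Method: cells in 96-well plates; compound added at one concentration; 48 h incubation; percent growth measured; values under 10 scored active.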 Unmarked numbers belong to inactive results. Calls of active or inactive are those of the source.

The compounds below were run on HL-60(TB) leukemia (assay: NCI-60 one-dose screen, 48 h (100 = growth as untreated, 0 = no growth, -100 = all killed)). Conditions: 10 µM unless noted.

SMILES	growth
CCN1CCN(c2cc(-c3cn[nH]c3-c3cc(C)cc(OC)c3)nc(-c3cccnc3)n2)CC1	64.9%
CCN1CCN(c2cc(C)nc(NCc3cc(Nc4ccnc5cc(Cl)ccc45)ccc3F)n2)CC1	95.7%
Cc1ccc(S(=O)(=O)N2CCCC2CO)cc1 (stereo not given)	97.7%
CCOC(=O)C(C(C)=O)c1nc2sc3cc(Cl)c(Cl)cc3n2c(=O)c1C#N (stereo not given)	100%
OC(CCC(O)(c1ccccc1)c1ccccc1)(c1ccccc1)c1ccccc1	-21.7% (active)
COc1ccc(/C=N/C2=C(C#N)C(c3ccccc3)c3c(ccc4ccccc34)O2)cc1 (stereo not given)	-18.1% (active)
O=c1c2c(c(=O)n1O)c1c3ccc[nH]c3nc1c1nc3[nH]cccc3c12	81%
CN(C)c1ccc(C(=O)OCCCCCCl)cc1	76%
Nc1cc2c([nH]c[n+]2CC#CCCl)c(SCC#CCCl)n1	-17.8% (active)
O=C1c2cc([N+](=O)[O-])ccc2-c2cc(Cl)c(NC(=O)C(F)(F)F)cc21	75.6%
CC1(Cc2ccccc2)CC2=C(C(=O)O1)C(c1ccccc1)NC(=O)N2 (stereo not given)	-25.1% (active)
Nn1c(=O)c(=O)[nH]c2c(cnn2-c2ccccc2)c1=O	98.6%
O=C1C=CC2(O)OC/C(=C\c3ccccc3)C(O)=C2C1=O (stereo not given)	4.63% (active)
NC(=Nc1nc(-c2ccccn2)cc2ccccc12)c1ccccn1	-30.6% (active)
C=CCn1ccc(=O)nc1SC	96.4%
O=C(NCc1cccc(CNC(=O)Nc2nc3ccccc3[nH]2)c1)Nc1nc2ccccc2[nH]1	10.1%
CCCCCCCCCCCCNC(=S)N/N=C/c1ccccc1O	49.1%
CN(C)CCCNC(=O)C(c1ccccc1)c1ccccc1	106%
CCOC(=O)/C(=C(\C)N)C1CC(=O)NC1=O (stereo not given)	99.9%
CCN(CC)CCCC(C)Nc1ccnc2c(OC)cccc12 (stereo not given)	52.6%

SMILES	growth
CN1CCN(C(=O)[C@@]2(C)CC[C@]3(C)CC[C@]4(C)C(=CC[C@@H]5[C@@]6(C)C/C(=C/c7ccncc7)C(=O)C(C)(C)[C@@H]6CC[C@]54C)[C@@H]3C2)CC1	-8.87% (active)
COc1ccc(-c2nnc(-c3ccc4c(c3)nc(-c3ccccc3)n4C3CCCCC3)o2)cc1	17.2%
Fc1ccc(C2CC(c3cccc(Nc4ccncc4)c3)=NN2c2ccccc2)cc1 (stereo not given)	-19.5% (active)
COC(=O)[C@H]1Cc2c([nH]c3ccccc23)[C@@H](c2cccs2)N1	99.7%
O=C(CCCCCCSc1nc(-c2ccccc2)cc(-c2ccccc2)n1)NO	-33.2% (active)
CCC(CC)NCCCCCNc1cc(OC)cc2cccnc12	110%
Cc1cccc(C)c1Nc1nnc(-c2ccc(F)cc2)o1	99.9%
CCN(CC)CCCC(Nc1c2ccc(Cl)cc2nc2ccc(OC)cc12)c1ccc(F)cc1 (stereo not given)	-37.5% (active)
O=C(CCc1nnc2sc(-c3ccc(Cl)cc3Cl)nn12)c1nc2ncccc2[nH]1	3.13% (active)
CCCCSCC(=O)c1ccccc1	63.4%
Cc1ccc(S(=O)(=O)O)c(C)c1	100%
COc1cc(-c2cc(/C=C/C(=O)c3ccc(F)c(F)c3)[nH]n2)cc(OC)c1OC	82.6%
Cn1c(=O)c2nc3c(=O)n(C)c(=O)n(C)c3nc2n(C)c1=O	85.1%
CNC(=O)NCC1OC(n2cnc3c(NC(=O)Nc4ccccc4)ncnc32)C2OC(C)(C)OC12 (stereo not given)	83.9%
CN(C)C(=O)SC1=C(c2c(Cl)cccc2Cl)C(=O)c2ccccc21	-35.7% (active)
CC(=O)CSC(C)=O	102%
O=[N+]([O-])c1ccc(NC(=S)N/N=C/c2cc3ccccc3n3nnnc23)cc1	27.4%
CC(O)CN(CC(C)O)c1ccc2c(c1)Cc1cc([N+](=O)[O-])ccc1-2 (stereo not given)	74.5%
NC1=CC(=O)C(=O)c2ccccc21	39.2%
C=C1CCC2C3(C)COC(c4cccc(Cl)c4)OC3CCC2(C)C1/C=C/C1=CCOC1=O (stereo not given)	33.7%
